# Article PMC7862700, “An all-to-all approach to the identification of sequence-specific readers for epigenetic DNA modifications on cytosine”
# Tests used:
# Test in all cases: DAPPL (digital affinity profiling via proximity ligation, sequencing); 10 mM Tris-HCl pH 7.5, 50 mM NaCl, 1 mM DTT, 4% glycerol, room temperature, 30 min; GST-TFs on glutathione beads, 16-mer random dsDNA library, 0.1% formaldehyde crosslink after washing; high values mean tight binding
# FLI1 = target: T1, FLI1 (Homo sapiens, UniProt Q01543 1-452); conditions: protein: recombinant; tags: N-terminal GST; dsDNA, one strand shown
# T1 sequence: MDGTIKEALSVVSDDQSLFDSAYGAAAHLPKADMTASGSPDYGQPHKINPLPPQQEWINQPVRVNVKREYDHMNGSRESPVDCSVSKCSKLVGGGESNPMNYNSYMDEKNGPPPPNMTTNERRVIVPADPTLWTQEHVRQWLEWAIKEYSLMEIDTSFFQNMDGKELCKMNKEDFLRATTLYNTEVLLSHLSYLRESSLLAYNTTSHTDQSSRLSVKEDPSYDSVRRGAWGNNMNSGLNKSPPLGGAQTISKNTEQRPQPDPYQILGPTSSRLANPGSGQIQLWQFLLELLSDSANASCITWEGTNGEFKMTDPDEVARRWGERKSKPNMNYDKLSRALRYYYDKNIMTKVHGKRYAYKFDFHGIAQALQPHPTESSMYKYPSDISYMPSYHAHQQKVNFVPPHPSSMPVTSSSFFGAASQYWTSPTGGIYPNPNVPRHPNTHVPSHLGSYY
# Summary of the method: (§1)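 Human transcription factors were made in yeast as GST fusions, captured on glutathione beads and barcoded with DNA. With a tag-only sample included, the pool was incubated with 200 nmole of a random double-stranded 16-mer DNA library in Tris/NaCl/DTT/glycerol buffer at room temperature for 30 min, then crosslinked with 0.1% formaldehyde after washing, ligated by proximity, amplified and sequenced. For binding signal, each hexamer's read frequency for a factor is divided by its frequency for the tag-only sample.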
# ELK1 = target: T2, ELK1 (Homo sapiens, UniProt P19419 1-428); conditions: protein: recombinant; tags: N-terminal GST; dsDNA, one strand shown
# T2 sequence: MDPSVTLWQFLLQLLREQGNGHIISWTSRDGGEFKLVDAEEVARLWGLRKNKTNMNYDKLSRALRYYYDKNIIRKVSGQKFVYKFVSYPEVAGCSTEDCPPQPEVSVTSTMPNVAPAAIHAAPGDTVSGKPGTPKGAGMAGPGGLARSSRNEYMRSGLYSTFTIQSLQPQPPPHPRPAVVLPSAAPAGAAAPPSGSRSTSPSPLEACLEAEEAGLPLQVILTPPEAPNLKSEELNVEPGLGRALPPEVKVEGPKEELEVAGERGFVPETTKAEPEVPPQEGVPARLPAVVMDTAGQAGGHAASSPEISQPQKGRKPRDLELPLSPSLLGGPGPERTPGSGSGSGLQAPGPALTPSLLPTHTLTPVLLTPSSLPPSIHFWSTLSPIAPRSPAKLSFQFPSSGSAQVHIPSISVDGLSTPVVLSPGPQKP
# Summary of the method: as §1
# GABPA = target: T3, GABPA (Homo sapiens, UniProt Q06546 1-454); conditions: protein: recombinant; tags: N-terminal GST; dsDNA, one strand shown
# T3 sequence: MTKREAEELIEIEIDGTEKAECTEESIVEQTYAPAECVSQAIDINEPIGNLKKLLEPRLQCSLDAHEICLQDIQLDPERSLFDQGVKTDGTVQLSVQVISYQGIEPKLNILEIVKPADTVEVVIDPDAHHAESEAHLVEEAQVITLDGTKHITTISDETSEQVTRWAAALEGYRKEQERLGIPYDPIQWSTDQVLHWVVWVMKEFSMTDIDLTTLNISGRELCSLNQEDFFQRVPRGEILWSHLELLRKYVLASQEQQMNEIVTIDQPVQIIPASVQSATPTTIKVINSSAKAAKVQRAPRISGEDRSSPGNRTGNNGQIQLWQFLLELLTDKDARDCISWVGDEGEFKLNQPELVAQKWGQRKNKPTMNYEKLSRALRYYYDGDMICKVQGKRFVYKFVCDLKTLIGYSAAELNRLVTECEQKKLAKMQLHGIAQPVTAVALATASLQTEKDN
# Summary of the method: as §1
# ERG = target: T4, ERG (Homo sapiens, UniProt P11308 1-479); conditions: protein: recombinant; tags: N-terminal GST; dsDNA, one strand shown
# T4 sequence: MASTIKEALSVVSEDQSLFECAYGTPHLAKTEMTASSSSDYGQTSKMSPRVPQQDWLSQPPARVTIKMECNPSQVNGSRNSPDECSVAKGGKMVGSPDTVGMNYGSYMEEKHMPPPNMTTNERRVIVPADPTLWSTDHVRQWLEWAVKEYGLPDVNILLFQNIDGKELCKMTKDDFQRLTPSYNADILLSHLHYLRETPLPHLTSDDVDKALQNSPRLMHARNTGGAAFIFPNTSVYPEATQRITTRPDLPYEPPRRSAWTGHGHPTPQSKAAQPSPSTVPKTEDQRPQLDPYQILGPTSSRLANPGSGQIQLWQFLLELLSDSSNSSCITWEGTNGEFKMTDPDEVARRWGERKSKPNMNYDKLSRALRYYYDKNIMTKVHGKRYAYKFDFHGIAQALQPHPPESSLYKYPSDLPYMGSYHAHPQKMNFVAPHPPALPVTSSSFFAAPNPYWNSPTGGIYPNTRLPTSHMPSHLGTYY
# Summary of the method: as §1
# ELF1 = ELF1 (Homo sapiens, UniProt P32519 1-619); conditions: protein: recombinant; tags: N-terminal GST; dsDNA, one strand shown
# Summary of the method: as §1
# EHF = target: T5, EHF (Homo sapiens, UniProt Q9NZC4 1-300); conditions: protein: recombinant; tags: N-terminal GST; dsDNA, one strand shown
# T5 sequence: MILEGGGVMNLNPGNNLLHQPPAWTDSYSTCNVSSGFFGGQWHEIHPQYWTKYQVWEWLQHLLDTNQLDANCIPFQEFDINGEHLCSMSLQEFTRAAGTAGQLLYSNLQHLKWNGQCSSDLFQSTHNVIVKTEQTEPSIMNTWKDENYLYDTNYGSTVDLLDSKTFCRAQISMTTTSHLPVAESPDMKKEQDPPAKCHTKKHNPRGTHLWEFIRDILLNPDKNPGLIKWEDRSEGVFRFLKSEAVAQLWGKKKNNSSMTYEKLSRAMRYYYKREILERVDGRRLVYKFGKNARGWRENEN
# Summary of the method: as §1
# SPI1 = SPI1 (Homo sapiens, UniProt P17947 1-270); conditions: protein: recombinant; tags: N-terminal GST; dsDNA, one strand shown
# Summary of the method: as §1
# SPIB = SPIB (Homo sapiens, UniProt Q01892 1-262); conditions: protein: recombinant; tags: N-terminal GST; dsDNA, one strand shown
# Summary of the method: as §1
# ELK3 = target: T6, ELK3 (Homo sapiens, UniProt P41970 1-407); conditions: protein: recombinant; tags: N-terminal GST; dsDNA, one strand shown
# T6 sequence: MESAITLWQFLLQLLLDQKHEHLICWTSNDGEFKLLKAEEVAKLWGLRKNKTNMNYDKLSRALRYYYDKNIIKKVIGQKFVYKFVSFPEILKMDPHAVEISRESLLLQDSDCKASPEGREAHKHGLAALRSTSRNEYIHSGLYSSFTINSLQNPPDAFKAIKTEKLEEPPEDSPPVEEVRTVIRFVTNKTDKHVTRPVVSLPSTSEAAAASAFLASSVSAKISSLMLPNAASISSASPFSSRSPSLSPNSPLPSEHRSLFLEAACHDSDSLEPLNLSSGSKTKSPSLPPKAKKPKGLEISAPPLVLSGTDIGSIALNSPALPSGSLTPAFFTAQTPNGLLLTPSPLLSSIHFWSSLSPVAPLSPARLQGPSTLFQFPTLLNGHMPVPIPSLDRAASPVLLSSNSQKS
# Summary of the method: as §1
# FEV = target: T7, FEV (Homo sapiens, UniProt Q99581 1-238); conditions: protein: recombinant; tags: N-terminal GST; dsDNA, one strand shown
# T7 sequence: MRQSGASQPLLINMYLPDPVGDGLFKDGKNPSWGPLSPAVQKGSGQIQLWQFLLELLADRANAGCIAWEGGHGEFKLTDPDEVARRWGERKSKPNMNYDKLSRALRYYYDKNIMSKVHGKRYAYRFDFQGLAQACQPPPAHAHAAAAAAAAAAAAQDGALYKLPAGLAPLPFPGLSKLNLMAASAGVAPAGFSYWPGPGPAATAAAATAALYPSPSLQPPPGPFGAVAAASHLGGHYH
# Summary of the method: as §1
# ETV5 = ETV5 (Homo sapiens, UniProt P41161 1-510); conditions: protein: recombinant; tags: N-terminal GST; dsDNA, one strand shown
# Summary of the method: as §1
# HSF1 = HSF1 (Homo sapiens, UniProt Q00613 1-529); conditions: protein: recombinant; tags: N-terminal GST; chain copies: 3; dsDNA, one strand shown
# Summary of the method: as §1
# SPIC = target: T8, SPIC (Homo sapiens, UniProt Q8N5J4 1-248); conditions: protein: recombinant; tags: N-terminal GST; dsDNA, one strand shown
# T8 sequence: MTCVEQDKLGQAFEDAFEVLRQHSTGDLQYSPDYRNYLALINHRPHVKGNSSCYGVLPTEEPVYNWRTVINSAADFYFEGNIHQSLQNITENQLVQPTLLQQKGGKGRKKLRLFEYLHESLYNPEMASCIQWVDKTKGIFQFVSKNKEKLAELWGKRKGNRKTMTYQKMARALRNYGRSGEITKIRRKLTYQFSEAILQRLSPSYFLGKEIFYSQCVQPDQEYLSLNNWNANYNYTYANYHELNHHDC
# Summary of the method: as §1
# ELF4 = ELF4 (Homo sapiens, UniProt Q99607 1-663); conditions: protein: recombinant; tags: N-terminal GST; dsDNA, one strand shown
# Summary of the method: as §1
# ELK4 = target: T9, ELK4 (Homo sapiens, UniProt P28324-2 1-405); conditions: protein: recombinant; tags: N-terminal GST; dsDNA, one strand shown
# T9 sequence: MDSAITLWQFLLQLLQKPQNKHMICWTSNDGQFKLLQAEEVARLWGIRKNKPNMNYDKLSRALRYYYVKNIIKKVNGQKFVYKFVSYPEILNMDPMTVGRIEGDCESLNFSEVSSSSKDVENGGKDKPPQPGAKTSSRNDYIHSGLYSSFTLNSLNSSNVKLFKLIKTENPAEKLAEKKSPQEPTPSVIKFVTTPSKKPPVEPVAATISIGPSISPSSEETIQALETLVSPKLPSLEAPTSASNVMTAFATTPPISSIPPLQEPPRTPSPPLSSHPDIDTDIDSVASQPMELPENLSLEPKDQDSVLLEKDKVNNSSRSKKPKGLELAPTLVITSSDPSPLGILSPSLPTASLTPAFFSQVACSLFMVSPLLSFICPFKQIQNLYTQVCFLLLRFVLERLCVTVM
# Summary of the method: as §1
# ETV2 = target: T10, ETV2 (Homo sapiens, UniProt O00321 1-342); conditions: protein: recombinant; tags: N-terminal GST; dsDNA, one strand shown
# T10 sequence: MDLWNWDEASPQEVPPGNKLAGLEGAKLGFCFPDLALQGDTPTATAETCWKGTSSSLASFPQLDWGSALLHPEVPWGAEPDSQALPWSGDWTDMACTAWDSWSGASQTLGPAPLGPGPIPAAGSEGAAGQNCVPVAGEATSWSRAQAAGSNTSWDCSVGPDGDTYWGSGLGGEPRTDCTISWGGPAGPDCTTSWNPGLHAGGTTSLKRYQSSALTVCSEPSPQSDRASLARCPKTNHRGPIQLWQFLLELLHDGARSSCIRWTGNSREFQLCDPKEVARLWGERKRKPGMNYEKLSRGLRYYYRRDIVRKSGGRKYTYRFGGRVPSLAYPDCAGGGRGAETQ
# Summary of the method: as §1
# ELF3 = target: T11, ELF3 (Homo sapiens, UniProt P78545 1-371); conditions: protein: recombinant; tags: N-terminal GST; dsDNA, one strand shown
# T11 sequence: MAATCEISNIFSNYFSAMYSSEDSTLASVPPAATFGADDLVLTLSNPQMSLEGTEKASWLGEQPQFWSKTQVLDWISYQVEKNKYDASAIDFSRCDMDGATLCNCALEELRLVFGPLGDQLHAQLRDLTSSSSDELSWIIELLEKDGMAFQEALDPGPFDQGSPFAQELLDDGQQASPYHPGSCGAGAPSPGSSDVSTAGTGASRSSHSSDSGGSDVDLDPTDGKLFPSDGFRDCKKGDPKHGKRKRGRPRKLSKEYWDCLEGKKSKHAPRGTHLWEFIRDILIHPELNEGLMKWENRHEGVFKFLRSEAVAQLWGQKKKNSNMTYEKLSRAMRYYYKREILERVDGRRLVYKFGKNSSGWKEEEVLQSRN
# Summary of the method: as §1
# CRX = CRX (Homo sapiens, UniProt O43186 1-299); conditions: protein: recombinant; tags: N-terminal GST; dsDNA, one strand shown
# Summary of the method: as §1
# ETV1 = ETV1 (Homo sapiens, UniProt P50549 1-477); conditions: protein: recombinant; tags: N-terminal GST; dsDNA, one strand shown
# Summary of the method: as §1
# Sequence of CRX (O43186 whole entry): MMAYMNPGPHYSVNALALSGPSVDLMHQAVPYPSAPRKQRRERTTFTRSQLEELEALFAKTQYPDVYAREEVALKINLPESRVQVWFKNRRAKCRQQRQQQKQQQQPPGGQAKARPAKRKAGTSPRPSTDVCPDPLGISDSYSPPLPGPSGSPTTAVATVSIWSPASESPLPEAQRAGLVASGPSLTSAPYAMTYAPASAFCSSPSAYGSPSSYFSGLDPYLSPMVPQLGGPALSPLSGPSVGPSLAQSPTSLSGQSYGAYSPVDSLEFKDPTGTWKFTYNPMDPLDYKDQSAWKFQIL
# Sequence of SPIB (Q01892 whole entry): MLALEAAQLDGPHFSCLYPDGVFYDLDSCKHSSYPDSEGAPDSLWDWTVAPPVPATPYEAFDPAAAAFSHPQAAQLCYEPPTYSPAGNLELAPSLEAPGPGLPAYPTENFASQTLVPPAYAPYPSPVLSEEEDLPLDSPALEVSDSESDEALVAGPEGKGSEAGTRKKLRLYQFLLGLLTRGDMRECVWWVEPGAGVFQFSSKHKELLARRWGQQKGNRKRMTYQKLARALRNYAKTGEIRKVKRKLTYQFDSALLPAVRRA
# Sequence of ELF4 (Q99607 whole entry): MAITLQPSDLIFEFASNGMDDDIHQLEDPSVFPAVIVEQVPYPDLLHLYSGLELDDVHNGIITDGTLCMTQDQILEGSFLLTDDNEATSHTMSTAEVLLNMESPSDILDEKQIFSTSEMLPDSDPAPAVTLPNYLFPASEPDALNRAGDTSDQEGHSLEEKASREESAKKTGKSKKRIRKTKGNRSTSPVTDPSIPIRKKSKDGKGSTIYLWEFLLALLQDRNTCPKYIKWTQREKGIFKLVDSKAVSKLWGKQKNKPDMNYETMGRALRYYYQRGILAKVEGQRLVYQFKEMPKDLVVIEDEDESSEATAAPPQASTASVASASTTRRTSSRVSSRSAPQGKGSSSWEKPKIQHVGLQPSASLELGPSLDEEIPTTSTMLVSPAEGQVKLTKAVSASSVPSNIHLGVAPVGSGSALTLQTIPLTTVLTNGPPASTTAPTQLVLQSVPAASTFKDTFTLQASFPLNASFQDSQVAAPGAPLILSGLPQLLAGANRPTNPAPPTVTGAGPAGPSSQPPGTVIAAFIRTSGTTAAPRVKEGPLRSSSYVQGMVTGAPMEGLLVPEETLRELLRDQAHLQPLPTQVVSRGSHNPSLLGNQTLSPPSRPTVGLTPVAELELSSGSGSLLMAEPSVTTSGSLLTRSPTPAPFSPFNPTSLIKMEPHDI
# Sequence of ETV1 (P50549 whole entry): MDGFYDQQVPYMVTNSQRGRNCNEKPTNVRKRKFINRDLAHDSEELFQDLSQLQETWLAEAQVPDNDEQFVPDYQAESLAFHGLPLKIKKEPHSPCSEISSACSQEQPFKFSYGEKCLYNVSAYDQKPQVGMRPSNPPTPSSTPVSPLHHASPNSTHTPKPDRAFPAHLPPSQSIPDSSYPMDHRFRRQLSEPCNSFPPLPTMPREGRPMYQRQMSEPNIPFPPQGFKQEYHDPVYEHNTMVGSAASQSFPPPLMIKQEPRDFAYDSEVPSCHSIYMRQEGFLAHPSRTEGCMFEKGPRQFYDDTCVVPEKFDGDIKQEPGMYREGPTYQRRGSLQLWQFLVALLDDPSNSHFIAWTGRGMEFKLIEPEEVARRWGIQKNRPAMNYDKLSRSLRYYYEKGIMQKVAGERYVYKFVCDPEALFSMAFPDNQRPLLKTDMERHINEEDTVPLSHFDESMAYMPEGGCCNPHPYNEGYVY
# Sequence of HSF1 (Q00613 whole entry): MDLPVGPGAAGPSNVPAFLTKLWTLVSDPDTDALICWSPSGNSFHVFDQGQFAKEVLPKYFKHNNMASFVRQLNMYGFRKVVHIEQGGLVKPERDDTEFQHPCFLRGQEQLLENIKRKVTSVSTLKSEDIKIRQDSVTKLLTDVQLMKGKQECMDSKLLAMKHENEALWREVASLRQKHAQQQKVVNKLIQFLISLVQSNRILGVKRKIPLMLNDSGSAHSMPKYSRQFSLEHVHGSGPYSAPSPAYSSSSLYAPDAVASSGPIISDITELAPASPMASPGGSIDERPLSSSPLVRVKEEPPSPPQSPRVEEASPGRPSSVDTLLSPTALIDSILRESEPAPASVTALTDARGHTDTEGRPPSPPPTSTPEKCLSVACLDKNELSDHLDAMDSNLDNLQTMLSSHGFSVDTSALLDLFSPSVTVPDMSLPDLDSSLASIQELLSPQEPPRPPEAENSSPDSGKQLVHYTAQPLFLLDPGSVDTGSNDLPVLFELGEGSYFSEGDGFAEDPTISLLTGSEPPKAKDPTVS
# Sequence of ETV5 (P41161 whole entry): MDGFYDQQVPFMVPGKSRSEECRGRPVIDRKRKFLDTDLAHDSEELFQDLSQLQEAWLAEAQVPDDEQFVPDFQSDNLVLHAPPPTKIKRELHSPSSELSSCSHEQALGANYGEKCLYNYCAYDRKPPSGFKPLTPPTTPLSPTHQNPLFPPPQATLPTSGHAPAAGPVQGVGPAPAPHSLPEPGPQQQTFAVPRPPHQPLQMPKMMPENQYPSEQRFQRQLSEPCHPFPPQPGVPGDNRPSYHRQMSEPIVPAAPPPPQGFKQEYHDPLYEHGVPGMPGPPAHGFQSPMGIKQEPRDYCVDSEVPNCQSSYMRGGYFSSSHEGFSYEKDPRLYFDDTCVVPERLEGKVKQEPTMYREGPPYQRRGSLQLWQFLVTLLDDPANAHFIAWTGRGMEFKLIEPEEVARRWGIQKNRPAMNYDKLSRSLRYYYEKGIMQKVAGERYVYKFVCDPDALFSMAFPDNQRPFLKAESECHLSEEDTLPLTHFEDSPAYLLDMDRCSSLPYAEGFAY
# Sequence of ELF1 (P32519 whole entry): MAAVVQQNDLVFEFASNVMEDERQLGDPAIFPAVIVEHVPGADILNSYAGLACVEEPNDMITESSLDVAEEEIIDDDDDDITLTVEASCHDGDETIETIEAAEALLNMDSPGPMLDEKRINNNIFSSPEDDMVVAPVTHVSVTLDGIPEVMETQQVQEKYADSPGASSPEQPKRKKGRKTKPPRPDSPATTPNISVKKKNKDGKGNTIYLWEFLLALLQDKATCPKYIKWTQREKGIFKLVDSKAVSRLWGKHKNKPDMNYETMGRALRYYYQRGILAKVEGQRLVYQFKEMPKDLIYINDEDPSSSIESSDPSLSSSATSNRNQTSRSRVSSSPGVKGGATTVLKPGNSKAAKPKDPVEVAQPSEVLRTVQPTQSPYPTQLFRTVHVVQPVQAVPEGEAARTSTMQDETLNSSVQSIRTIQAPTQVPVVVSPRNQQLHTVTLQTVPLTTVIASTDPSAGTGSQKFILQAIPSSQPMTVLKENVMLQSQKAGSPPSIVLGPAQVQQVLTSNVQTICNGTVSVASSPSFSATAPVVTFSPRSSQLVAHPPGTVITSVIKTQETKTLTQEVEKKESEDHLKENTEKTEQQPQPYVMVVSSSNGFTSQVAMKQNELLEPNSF
sequence,measurement,setting,value
CCCTCG,binding signal,FLI1,"1.23 fold enrichment (6-mer frequency, TF over GST control)"
same,binding signal,ELK1,"1.34 fold enrichment (6-mer frequency, TF over GST control)"
same,binding signal,GABPA,"1.38 fold enrichment (6-mer frequency, TF over GST control)"
same,binding signal,ERG,"1.14 fold enrichment (6-mer frequency, TF over GST control)"
same,binding signal,ELF1,"1.34 fold enrichment (6-mer frequency, TF over GST control)"
same,binding signal,EHF,"1.24 fold enrichment (6-mer frequency, TF over GST control)"
same,binding signal,SPI1,"1.23 fold enrichment (6-mer frequency, TF over GST control)"
same,binding signal,SPIB,"1.34 fold enrichment (6-mer frequency, TF over GST control)"
same,binding signal,ELK3,"1.15 fold enrichment (6-mer frequency, TF over GST control)"
same,binding signal,FEV,"1.19 fold enrichment (6-mer frequency, TF over GST control)"
same,binding signal,ETV5,"1.19 fold enrichment (6-mer frequency, TF over GST control)"
same,binding signal,HSF1,"1.22 fold enrichment (6-mer frequency, TF over GST control)"
same,binding signal,SPIC,"1.25 fold enrichment (6-mer frequency, TF over GST control)"
same,binding signal,ELF4,"1.36 fold enrichment (6-mer frequency, TF over GST control)"
same,binding signal,ELK4,"1.36 fold enrichment (6-mer frequency, TF over GST control)"
same,binding signal,ETV2,"1.25 fold enrichment (6-mer frequency, TF over GST control)"
same,binding signal,ELF3,"1.17 fold enrichment (6-mer frequency, TF over GST control)"
same,binding signal,CRX,"1.06 fold enrichment (6-mer frequency, TF over GST control)"
same,binding signal,ETV1,"1.25 fold enrichment (6-mer frequency, TF over GST control)"
